Source: PubChem BioAssay
Many of the other results were omitted from the sample, so hits are more common in it than they were.
HIV RNase H inh: inhibitors of HIV-1 reverse transcriptase RNase H; P04585; RT-RNase H RNA/DNA duplex cleavage, fluorescence; inhibition, % at 10 µM; 65,000 compounds, 1.9% hits; AID 565; in the data active = inhibition above about 50%
RmlC RmlD mix: mixture blocks RmlC and RmlD coupled enzyme activity | RmlC/RmlD coupled enzyme inhibition, 384-well mixture HTS | inhibition, % at 5.5 µM | 110,000 compounds, 0.39% hits | AID 1532; in the data active = inhibition above about 30%, passing the limit was not always enough
RmlCD artifact: counter-screen for RmlC/RmlD inhibitors: fluorescence artifact. shares compounds with RmlC RmlD mix. RmlC/RmlD assay fluorescence artifact counter-screen. calls only. 360 compounds, 96% hits. AID 1696; call rule not given here;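 note: compound alone with no enzyme and no substrates present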
Numbers stand for hits.

What do the screens show for `Cc1cccn2c(=O)c3cc(C(=O)NCc4cccnc4)c(=N)n(C(C)C)c3nc12`?
HIV RNase H inh: inactive; RmlC RmlD mix: 33; RmlCD artifact: active

What do the screens show for `C#CCOC(=O)CCCNc1ccc([N+](=O)[O-])cc1[N+](=O)[O-]`?
RmlC RmlD mix: inactive

What do the screens show for `O=C(Nc1ccc2oc(-c3ccncc3)nc2c1)c1cccs1`?
HIV RNase H inh: inactive; RmlC RmlD mix: inactive

Results for CN1CCN(Cc2oc(CO)cc(=O)c2O)CC1 ?
RmlC RmlD mix: inactive

How did Cc1ccc(C2CC(=O)N3CN(Cc4ccco4)CSC3=C2C#N)cc1 (stereo not drawn) do in these assays?
HIV RNase H inh: inactive; RmlC RmlD mix: inactive

What do the screens show for `COc1cc(NC(=O)c2cccs2)c(C(=O)OCC(=O)NCc2ccccc2)cc1OC`?
RmlC RmlD mix: 45.0; RmlCD artifact: active

Results for CSc1nc(C)cc(OCNC(=O)c2cccs2)n1 ?
HIV RNase H inh: inactive

What do the screens show for `CCOC(=O)CS(=O)(=O)c1nc(-c2ccccc2)cc(C(F)(F)F)n1`?
HIV RNase H inh: inactive; RmlC RmlD mix: inactive

How did COCCNC(=O)CN(C(=O)CCC(=O)Nc1cc(C)on1)c1ccccc1C do in these assays?
HIV RNase H inh: inactive; RmlC RmlD mix: inactive

What do the screens show for `N=c1c(C(=O)NCc2ccccc2)cc2c(=O)n3ccccc3nc2n1CCCN1CCOCC1`?
HIV RNase H inh: inactive

What do the screens show for `CN(Cc1cccs1)C(=O)CSc1nnnn1C`?
RmlC RmlD mix: inactive

Results for CCOCC(=O)Nc1ccc(-c2cn3cccnc3n2)cc1 ?
HIV RNase H inh: inactive; RmlC RmlD mix: 105.9; RmlCD artifact: active

Results for C=CCn1c(=N)c(C(=O)NCCCOC)cc2c(=O)n3ccccc3nc21 ?
HIV RNase H inh: inactive; RmlC RmlD mix: 66; RmlCD artifact: active

What do the screens show for `CN(C)CCNc1oc(-c2ccccc2F)nc1C#N`?
HIV RNase H inh: inactive; RmlC RmlD mix: 46.5; RmlCD artifact: active

What do the screens show for `CCOC(=O)CCS(=O)(=O)c1ccc(-c2ccc(S(=O)(=O)CCC(=O)OCC)cc2)cc1`?
RmlC RmlD mix: inactive

How did N=c1c(C(=O)NCc2ccc(F)cc2)cc2c(=O)n3ccccc3nc2n1Cc1cccnc1 do in these assays?
RmlC RmlD mix: 53; RmlCD artifact: active

Results for CC(C)Oc1ccc(CSc2nnc3n(C)c(=O)c4c5c(sc4n23)CCCC5)cc1 ?
HIV RNase H inh: inactive; RmlC RmlD mix: inactive

How did COC(=O)c1cc(=O)nc2sc(-c3cccs3)nn12 do in these assays?
HIV RNase H inh: inactive; RmlC RmlD mix: 39; RmlCD artifact: active

What do the screens show for `COCCCn1cnc2oc3nc4ccccc4nc3c2c1=O`?
HIV RNase H inh: inactive; RmlC RmlD mix: 50; RmlCD artifact: active

What do the screens show for `CCc1ccc(-c2cc(C(F)(F)F)n3nc(C(=O)Nc4c(C)nn(Cc5ccccc5C)c4C)cc3n2)s1`?
RmlC RmlD mix: inactive

What do the screens show for `CC1(O)c2ccccc2C(=O)N1Cc1ccccc1` (stereo not drawn)?
HIV RNase H inh: inactive; RmlC RmlD mix: inactive

What do the screens show for `CCOC(=O)CC(=O)CSc1nc(C)cc(C)c1C#N`?
RmlC RmlD mix: 110.3; RmlCD artifact: active

Results for CN1CCN(Cc2cc(C(C)(C)C)c(O)c(C(C)(C)C)c2)CC1 ?
RmlC RmlD mix: inactive

Results for COc1cc(OC)c(C2CC(=O)N3CN(c4ccccc4)CSC3=C2C#N)cc1OC (stereo not drawn) ?
HIV RNase H inh: inactive; RmlC RmlD mix: inactive

Results for CN(C)Cc1c(O)ccc2oc(Cc3ccccc3)cc12 ?
HIV RNase H inh: inactive; RmlC RmlD mix: inactive

Results for CCCc1cc(=O)oc2c(CN3CCCC3)c(O)ccc12 ?
HIV RNase H inh: inactive; RmlC RmlD mix: 99; RmlCD artifact: active

What do the screens show for `CCCC(C)NC(=O)c1cc(Cl)ccc1OC` (stereo not drawn)?
RmlC RmlD mix: inactive

Results for CCOC(=O)c1c(NC(=O)CNCCOC)sc2c1CCCC2 ?
RmlC RmlD mix: inactive

How did Cc1ccc(Cl)cc1NC(=O)COC(=O)C12CC3CC(CC(C3)C1)C2 do in these assays?
RmlC RmlD mix: inactive

What do the screens show for `COc1ccc2cc3cc(C(=O)NC(C)C)oc3nc2c1`?
RmlC RmlD mix: 96; RmlCD artifact: active

What do the screens show for `CCC(c1nnc(SCC(=O)NC23CC4CC(CC(C4)C2)C3)o1)N(C)C` (stereo not drawn)?
RmlC RmlD mix: inactive

Results for CCOC(=O)N1CC=C2C(C#N)=C(N)C(C#N)(C#N)[C@H](c3ccc(OCC)c(OCC)c3)[C@H]2C1 ?
HIV RNase H inh: inactive; RmlC RmlD mix: inactive

How did O=C1c2ccccc2CC1(Cc1ccccc1)Cc1ccccc1 do in these assays?
RmlC RmlD mix: inactive

Results for COc1ccccc1CC(=O)N(CCC#N)CCC#N ?
HIV RNase H inh: inactive; RmlC RmlD mix: inactive

How did NC(Cc1ccc(Oc2ccc(O)cc2)cc1)C(=O)O (stereo not drawn) do in these assays?
HIV RNase H inh: inactive

What do the screens show for `COc1ccc(NC(=O)CSc2nc3sc(C)c(C)c3c(=O)n2Cc2ccco2)cc1`?
HIV RNase H inh: inactive; RmlC RmlD mix: inactive

Results for Cc1ccccc1[C@@H]1C(C#N)=C(N)S[C@H]1C(=O)c1ccccc1 ?
RmlC RmlD mix: inactive

How did COc1ccc(-c2nc(C#N)c(N3CCOCC3)o2)cc1OC do in these assays?
HIV RNase H inh: inactive; RmlC RmlD mix: inactive

Results for Cc1ccc(NC(=O)c2cc(NC(=O)c3ccco3)ccc2N2CCOCC2)cc1 ?
HIV RNase H inh: inactive; RmlC RmlD mix: inactive

Results for C=CCNC(=O)NC(=O)COC(=O)/C(C#N)=C/c1cc(C)n(CCC(C)C)c1C ?
RmlC RmlD mix: 30; RmlCD artifact: active

How did COC(=O)Cc1c(C)c2c(OCc3nn[nH]n3)cc(C)cc2oc1=O do in these assays?
HIV RNase H inh: inactive; RmlC RmlD mix: 38; RmlCD artifact: active

How did CC(C)Cn1nc(NC(=O)C2CCCO2)c2cc3ccccc3nc21 (stereo not drawn) do in these assays?
HIV RNase H inh: inactive

What do the screens show for `COc1cc(C(=O)NCc2cn3cccc(C)c3n2)cc(OC)c1OC`?
HIV RNase H inh: inactive; RmlC RmlD mix: inactive

What do the screens show for `CCCc1cc(NCC2CCCO2)n2c(nc3ccccc32)c1C#N` (stereo not drawn)?
RmlC RmlD mix: 102; RmlCD artifact: active

How did CCCCNC(=O)c1cc2c(=O)n3cccc(C)c3nc2n(CCN2CCOCC2)c1=N do in these assays?
HIV RNase H inh: inactive

Results for Oc1ccccc1/C=N/c1c(-c2ccco2)nc2ccccn12 ?
HIV RNase H inh: inactive; RmlC RmlD mix: 39; RmlCD artifact: active

How did Cc1cc([N+](=O)[O-])ccc1NCc1cccc2ccccc12 do in these assays?
RmlC RmlD mix: inactive

How did CC(C)CN(C(=O)c1ccc(=O)n(C)n1)c1nc2ccccc2s1 do in these assays?
HIV RNase H inh: inactive; RmlC RmlD mix: inactive

What do the screens show for `Cc1cccc(-c2noc(CN(C(=O)C(c3ccccc3)c3ccccc3)C(C)C)n2)c1`?
RmlC RmlD mix: inactive

What do the screens show for `CC1(C)CCCN(C(=O)c2coc(=O)c(Br)c2)C1`?
HIV RNase H inh: inactive; RmlC RmlD mix: 54; RmlCD artifact: active
